LMNA splice mod: modulators of lamin A splicing | HeLa LMNA splicing GFP/RFP minigene ratio, 48 h | Potency, µM (top dose mostly 46.1 µM), hits mostly inhibitors | AID 1487 | 200,000 compounds, 0.01% hits; active = well fitted inhibition curve with a large enough effect in the signal ratio, with a control signal flat, not every such curve was filed as active; inconclusive = small, poorly fitted or top-dose-only effect, or effect the other way, or a change in a side signal; the % refers to the signal ratio
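S3 HeLa stable clones carrying a lamin A-EGFP splicing minigene plus DsRed2 were seeded at 600 cells/well in Opti-MEM with 2% FBS, pin-dosed and incubated 48 h at 37°C. Acumen cytometry (488 nm) gave the GFP/RFP total-intensity ratio.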
HttQ103 aggreg: reduces HttQ103-GFP aggregates in PC12 cells | PC12 HttQ103-GFP aggregates, Acumen cytometry, 40 h | Potency, µM (series often up to 46.1 µM), hits mostly inhibitors | 220,000 compounds, 1.1% hits; note: nearly all actives have a fitted effect of over 60% in size
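Steps: seed 1500 PC12 HTTQ103-GFP cells/well; add tebufenozide, 100 nM final; add compound titration; add ATPLite reagent; quantify GFP aggregates by laser scanning cytometry.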
ALDH1A1 inh: inhibitors of human aldehyde dehydrogenase 1A1; Purified ALDH1A1, NADH fluorescence, propionaldehyde substrate; AID 1030; Potency, µM (doses to about 75.3 µM), most hits filed as inhibitors; 220,000 compounds, 7.3% hits; P00352; active = well fitted inhibition curve with a large enough effect, not every such curve was filed as active; inconclusive = small, poorly fitted or top-dose-only effect, or another doubt; inactive = no such curve, though single readings can be large or run the other way
Luc counter: counter-screen: inhibitors of Kinase-Glo firefly luciferase. Q27757. Kinase-Glo luciferase, ATP luminescence, 8 min. Potency, µM (highest dose often 38.3 µM), hits mostly inhibitors. 200,000 compounds, 0.28% hits. AID 1379; note: nearly all actives have a fitted effect of over 60% in size
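Substrate mix (final 50 mM imidazole pH 7.2, 50 mM KCl, 7 mM MgCl2, 10 uM ATP, 0.01% Tween 20, 0.05% BSA) plus pin-tool compound, then Kinase-Glo detection mix; 8 min ambient, luminescence read.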
HTT ATP protect: protects HTT-Q103 PC12 cells, measured by ATP; AID 1471; Potency, µM (highest dose often 56.4 µM), most hits filed as activators; PC12 HTT-Q103 induced, cytoprotection, ATP luminescence, 40 h; 230,000 compounds, 0.14% hits; note: nearly all actives have a fitted effect of over 45% in size
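Readout: ATPlite luminescence (ATP level). Model: stable PC12, inducible Htt exon1 Q103-GFP. Inducer: tebufenozide, 100 nM final. Compounds: dose series. No G418 in medium.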
HPGD block: blocks human HPGD enzyme activity | P15428 | purified HPGD, NADH fluorescence kinetic, PGE2 substrate | Potency, µM, usual class: inhibitors | 150,000 compounds, 4.3% hits | AID 894; active = well fitted inhibition curve with a large enough effect, not every such curve was filed as active; inconclusive = small, poorly fitted or top-dose-only effect, or another doubt; inactive = no such curve, though single readings can be large or run the other way
Target sequence (P15428 whole entry, looked up): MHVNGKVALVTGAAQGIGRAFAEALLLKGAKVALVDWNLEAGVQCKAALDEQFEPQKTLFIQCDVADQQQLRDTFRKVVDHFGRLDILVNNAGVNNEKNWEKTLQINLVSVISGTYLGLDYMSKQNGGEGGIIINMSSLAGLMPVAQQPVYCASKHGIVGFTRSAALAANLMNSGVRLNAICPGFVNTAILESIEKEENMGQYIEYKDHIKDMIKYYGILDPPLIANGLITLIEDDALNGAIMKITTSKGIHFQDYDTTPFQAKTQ
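20 nM HPGD preincubated 15 min at room temperature with compound in 50 mM Tris-HCl pH 8, 0.01% Tween 20. Started with 1 mM NAD+ and 30 uM prostaglandin E2; NADH fluorescence (360/450 nm) read 5 times over 30-s intervals, last minus first.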
A number is an active result; – = inactive; ? = inconclusive; · = not tested or not shown; ! = repeats disagree; [ ] = dose if it differs, or a comment. Only some compounds are listed: those with a hit (about 9% of all), similar ones and a draw of the others. Unless noted, calls come from the whole dose curve; as a rule, active = well fitted curve in the direction sought with a large enough effect; inconclusive = small, poorly fitted or top-dose-only effect, or another doubt; inactive = no such curve, though single readings can be large; an effect the other way counts as inactive or inconclusive.

SMILES	LMNA splice mod	HttQ103 aggreg	ALDH1A1 inh	Luc counter	HTT ATP protect	HPGD block
CCCCCN1CSC(=S)N(Cc2ccccc2)C1	?	–	?	–	–[0.074 µM]	–
O=C1CCCC/C1=C/Nc1ccc(S(=O)(=O)Nc2ncccn2)cc1	–	–	22.4µM	–	–	–
COCCNC(=O)CSCc1c(F)cccc1Cl	–	–	–	–	–[0.074 µM]	22.4µM
CSc1ccccc1N=CC1=C(O)CC(C)(C)CC1=O	–	–	2µM	–	–	–
CS(=O)(=O)N1CCCC(C(=O)NCCc2ccc(Cl)cc2)C1 (configuration not stated)	–	–	–	–	–	–
O=C(CCS(=O)(=O)c1ccc(Br)cc1)Nc1ccc2c(c1)OCO2	–	–	?	–	–[10 µM]	–
COc1ccc(-n2nnc3c(=O)n(Cc4ccccc4C)cnc32)cc1	?	–	–	–	–[0.074 µM]	–
CC1(C)CC(=O)C(N=Nc2ccc3ncsc3c2)=C(O)C1	–	–	4.47µM	–	–	–
Nc1nc(Nc2ccccc2)nc2ccccc12	–	–	–	11µM	–[10 µM]	–
COc1cccc(N=CC2=C(O)CC(C)(C)CC2=O)c1	–	?	8.91µM	–	·	–
CCOCC(=O)Nc1ccc(S(=O)(=O)N2CCOCC2)cc1	–	–	10µM	–	–[10 µM]	–
CC(=O)c1sc(NC(=O)c2ccco2)nc1-c1ccccc1	–	–	–	–	–	11.2µM
CC(=O)N1c2c(cc(Br)cc2S(=O)(=O)NCc2ccc3c(c2)OCO3)CC1C (configuration not stated)	–	–	–	–	–	?
CN1C(=O)/C(=C2\SC(=S)N(C(CCC(=O)O)C(=O)O)C2=O)c2ccccc21 (configuration not stated)	–	–	1.1µM	–	–[10 µM]	28µM
Cc1cc(Nc2ccccc2)nc(NCc2ccccc2)n1	?	6.3µM	–	–	–[10 µM]	–
C[C@H](NC(=O)c1nc[nH]c1C(=O)NC(c1ccccc1)c1ccccc1)C(=O)OC(C)(C)C	·	–[9.22 µM]	2µM	·	–[10 µM]	·
COc1ccc(C(=O)C(OC(=O)c2ccccc2)c2ccccc2)cc1 (configuration not stated)	–[0.0737 µM]	–	–	–	–	–
O=C(NCCc1ccccc1)C1CCN(S(=O)(=O)c2ccc(-n3cnnn3)cc2)CC1	–	2.82µM	14.1µM	–	–	–
NC(=O)c1sc2nc3c(c(-c4ccco4)c2c1N)CCC3	–	4.47µM	–	–	?	–
CCOc1ccc2[nH]c(O)c(NC(C)=O)c2c1	–	–	–	–	–[10 µM]	–
COc1ccccc1CNC(=O)c1cc(C)nn1-c1ccccc1	·	–[9.22 µM]	·	·	–[10 µM]	·
O=C(Nc1ccc(NC(=O)c2ccco2)cc1)c1cnccn1	–	–	25µM	–	–	–
COc1ccc(-c2csc(Nc3cccnc3)n2)cc1	?	–	28µM	–	–	–
CC(C)C(NC(=O)CC12CC3CC(CC(C3)C1)C2)C(=O)O (configuration not stated)	–	–	–	–	–	–
C=CCn1c(SCC(=O)N(C)C2CCS(=O)(=O)C2)nc2ccccc2c1=O (configuration not stated)	–	–	–	–	–[10 µM]	·
SMILES	LMNA splice mod	HttQ103 aggreg	ALDH1A1 inh	Luc counter	HTT ATP protect	HPGD block
COc1ccccc1C(OC(=O)c1cccs1)C(=O)NCc1ccco1 (configuration not stated)	–	–	25µM	–	–	–
COc1ccc(C/C(C)=N/NC(=S)Nc2ccc(Cl)cc2)cc1	·	–[9.22 µM]	·	·	–[10 µM]	·
COc1ccc(NC(=O)/C(Cl)=C(/Cl)S(=O)Cc2ccc(Cl)cc2)cn1 (configuration not stated)	?	4.47µM	0.355µM	–	–	·
COc1ccc(C2N(C(=O)CN3CCOCC3)CCN2S(=O)(=O)c2ccccc2)cc1 (configuration not stated)	–	–	–	–	–	–
CCn1c(=O)cc(SCC(=O)NCc2ccc(C)o2)c2ccccc21	–	–	–	–	–	28µM
CC(C)(C)CC(=O)NCc1ccc(F)cc1	–	–[9.22 µM]	–	–	–	22µM
O=C(O)c1ccc(NC(=O)C2CC=CCC2C(=O)O)cc1 (configuration not stated)	–	–	–	–	–	–
CCOC(=O)c1cc(=O)[nH]c2ccccc12	–	–[9.22 µM]	–	–	–[10 µM]	·
CC12CCC(C(=O)N3CCCCC3)([C@H](Br)C1=O)C2(C)C (some centres not stated)	·	–[9.22 µM]	·	·	–[10 µM]	·
CC1CCN(c2ncnc3c2cnn3Cc2ccc(Cl)cc2)CC1	?	?	–	–	–	–
Cc1cc(Cl)ccc1OCCCC(=O)NC1CCN(C)CC1	–	–	–	–	–	–
C/C(=N\NC(=O)CN(c1ccccc1)S(=O)(=O)c1ccccc1[N+](=O)[O-])C(C)(C)C	–	–	–	–	–[10 µM]	–
O=C(CN1CCCCC1)Nc1ccccc1-c1ccccc1	–	–	19µM	–	–	–
Cc1ccc(S(=O)(=O)C2(C(=O)N3CCCC(C)C3)CC2)cc1 (configuration not stated)	–	–	–	–	–	25.1µM
O=[N+]([O-])c1ccccc1/C=N/N1CCN(c2ccccn2)CC1	–	–	–	–	–	–
CC(C)(C)c1ccc(OCC(=O)NCc2ccco2)c(Br)c1	–	–	18µM	–	–	–
COc1ccc(OC2C(O)COC2/C=C/c2ccccc2)cc1 (configuration not stated)	·	·	–[13.5 µM]	·	?	·
CCCN1C2CCCC1CC(NC(=O)NC1CCCCC1)C2 (configuration not stated)	–	–	–	·	–	·
CCn1c(=O)cc(OCC(=O)NCc2ccc(C)o2)c2ccccc21	–	?	22µM	–	–[10 µM]	?
[O-]/[N+](=C/c1ccc(F)cc1)c1ccc(Cl)cc1	–	–	6.3µM	–	–	–
CCOC(=O)c1sc(N)c(C(=O)Nc2ccc(C)cc2C)c1C	·	·	10µM	–	·	4µM
N#CC1=C(S)N(c2ccccc2)C(c2ccc(-c3cccc(Cl)c3)o2)NC1=O (configuration not stated)	–	?	?	–	–[10 µM]	32µM

High-throughput results from PubChem.
